NTMT1 inh: blocks human N-terminal methyltransferase 1 activity; Q9BV86; NTMT1 MTase-Glo SAH luminescence, purified enzyme; Potency, µM (highest dose often 114 µM), inactives show top-dose activity change, negative = inhibition, usual class: inhibitors; 59,000 tested, 2.5% active; AID 1645870;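 further: potency means the concentration at half of the fitted maximal effect; plate controls were DMSO vehicle for no effect and no enzyme for full effect; nearly all actives have a fitted effect of over 65% in size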
HTT-AS act: HTT-AS promoter activation | HEK293 HTT-AS promoter firefly luciferase reporter, 24 h; response scale: percent change from vehicle, -100% = no light | Potency, µM (titrated, usually from 57.5 µM), for inactives: at the top dose activity change, positive = activation, hits mostly activators | 48,000 tested, 0.24% active; further: potency means the concentration at half of the fitted maximal effect; nearly all actives have a fitted effect of over 55% in size
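Luminescence was read after Dual-Glo reagent and a 10 min room-temperature incubation. Values were normalized to vehicle (0% activity) and zero RLU (-100% activity). Reporter HEK293 cells had been exposed to compounds (up to 57.5 uM final) for 24 h.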
HTT prom inh: HTT promoter inhibition | HEK293 HTT promoter firefly luciferase reporter, 24 h | 48,000 tested, 0.93% active | Potency, µM (top dose mostly 57.5 µM), for the others: at the top dose activity change, negative = inhibition, hits mostly inhibitors; further: potency means the concentration at half of the fitted maximal effect; nearly all actives have a fitted effect of over 50% in size
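HEK293 cells carrying firefly luciferase reporters were seeded at 2,500 per well in Opti-MEM and cultured for 24 h. They were then treated with compounds at up to 57.5 uM final for 24 h at 37 degrees C before Dual-Glo luminescence readout.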
GALC G270D act: galactocerebrosidase G270D activity enhancement, cell-based; 45,000 tested, 0.1% active; Potency, µM (top dose mostly 57.5 µM), usual class: activators; AID 1159614; 145M-Twi-hGALC-G270D cells, HMU-beta-Gal fluorescence, 48 h; P54803; further: potency means the concentration at half of the fitted maximal effect; 0% is about no effect; nearly all actives have a fitted effect of over 65% in size
Target sequence (P54803 whole entry G286D): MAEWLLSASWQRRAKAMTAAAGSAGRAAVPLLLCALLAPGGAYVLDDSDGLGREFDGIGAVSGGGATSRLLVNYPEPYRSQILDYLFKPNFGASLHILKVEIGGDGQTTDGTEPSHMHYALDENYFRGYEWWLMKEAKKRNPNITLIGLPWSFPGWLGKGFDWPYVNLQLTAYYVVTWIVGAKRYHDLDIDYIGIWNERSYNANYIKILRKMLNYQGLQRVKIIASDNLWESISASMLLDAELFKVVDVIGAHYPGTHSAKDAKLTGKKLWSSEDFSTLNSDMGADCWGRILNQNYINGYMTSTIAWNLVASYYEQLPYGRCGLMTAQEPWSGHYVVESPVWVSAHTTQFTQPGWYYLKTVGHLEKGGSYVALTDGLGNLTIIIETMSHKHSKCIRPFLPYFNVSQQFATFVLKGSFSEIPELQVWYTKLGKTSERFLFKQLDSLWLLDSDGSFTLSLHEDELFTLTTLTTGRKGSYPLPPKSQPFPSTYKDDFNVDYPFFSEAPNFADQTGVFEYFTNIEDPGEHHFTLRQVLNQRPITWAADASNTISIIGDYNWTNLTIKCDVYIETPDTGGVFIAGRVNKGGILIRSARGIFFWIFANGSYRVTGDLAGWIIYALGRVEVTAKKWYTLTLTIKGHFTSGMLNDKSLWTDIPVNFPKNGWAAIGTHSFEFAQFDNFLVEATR
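qHTS, 1536-well; 145M-Twi-hGALC-G270D cells (WT line also made) in DMEM/F12 + 10% FBS; compound incubation on live cells; HMU-β-gal 0.1 mM final, pH 5.2, NaTC; carbonate stop; fluorescence increase = enhanced residual activity.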
Sfp qHTS opt: Sfp PPTase inhibition, chemistry optimization | purified Sfp PPTase enzyme activity, qHTS | shares compounds with NTMT1 inh | 230 tested, 78% active | Potency, µM (highest dose often 114 µM), inactives show at the top dose activity change, negative = inhibition, actives largely listed as inhibitors
HM489 growth: B. subtilis HM489 growth inhibition; Potency, µM (highest dose often 114 µM), inactives show at the highest dose activity change, negative = inhibition, usual class: inhibitors; shares compounds with NTMT1 inh; 220 tested, 50% active; B. subtilis HM489 (acpS-) growth, BacTiter-Glo, 5 h
Sfp PPTase gel: Sfp PPTase inhibition, gel-based detection; shares compounds with NTMT1 inh; purified Sfp PPTase, gel-based product detection; Potency, µM (series often up to 250 µM), for the others: at the highest dose activity change, negative = inhibition, usual class: inhibitors; 220 tested, 54% active; AID 540355
Sfp gel: inhibits B. subtilis Sfp PPTase in gel-based assay; 45 tested, 90% active; shares compounds with NTMT1 inh; AID 602362; purified Sfp PPTase, gel-based product detection; Potency, µM (doses to about 250 µM), for the others: top-dose activity change, negative = inhibition, usual class: inhibitors
Sfp inh SAR2: inhibitors of Bacillus subtilis Sfp PPTase, SAR round 2; shares compounds with NTMT1 inh; purified Sfp enzyme, PPTase activity, qHTS; Potency, µM (doses to about 57.1 µM), without a hit: at the top dose activity change, negative = inhibition, usual class: inhibitors; 230 tested, 87% active; AID 602370
hGST A1-1 inh: hGST A1-1 enzyme inhibition, Sfp SAR counter-screen; shares compounds with NTMT1 inh; hGST A1-1 enzyme activity counter-screen, qHTS; Potency, µM (doses to about 114 µM), for inactives: at the top dose activity change, negative = inhibition, hits mostly inhibitors; 55 tested, under 10 active
HSD17B4 inh: HSD17B4 (human) inhibition, HPGD counter-screen. Potency, µM (top dose mostly 57.1 µM), for the others: top-dose activity change, negative = inhibition, usual class: inhibitors. AID 743187. purified HSD17B4, estradiol/NAD+, NADH fluorescence. 230 tested, 10% active. shares compounds with NTMT1 inh
ALDH1A1 inh: counter-screen for HPGD inhibitors: human ALDH1A1 inhibition | recombinant ALDH1A1, NADH fluorescence, propionaldehyde/NAD+ | AID 743195 | 230 tested, 93% active | shares compounds with NTMT1 inh | Potency, µM (highest dose often 57.1 µM), for the others: top-dose activity change, negative = inhibition, hits mostly inhibitors
* = called active by the depositor; i = inactive; ? = inconclusive; · = not tested or not shown; ! = not active in a repeat; [ ] = dose if it differs, or a comment. Sampled rows, rich in hits. Any-hit rate of the full collection: about 2.7%. The call rests on the fitted dose curve; in most records, active means well fitted curve in the direction sought with a large enough effect; inconclusive means small, poorly fitted or top-dose-only effect, or another doubt; inactive means no such curve, though single readings can be large; an effect the other way counts as inactive or inconclusive.

SMILES	NTMT1 inh	HTT-AS act	HTT prom inh	GALC G270D act	Sfp qHTS opt	HM489 growth	Sfp PPTase gel	Sfp inh SAR2	HSD17B4 inh	ALDH1A1 inh	others
Cc1ccnc(N=C(N)N2CCN(c3cccc(C(F)(F)F)c3)CC2)c1	·	·	·	·	?	?	0.6%	36.3µM*	·	·	Sfp gel=0.6%;hGST A1-1 inh=?
Cc1ccnc(NC(=S)N[C@H]2CCN(c3cccc(C(F)(F)F)c3)C2)c1	8.2%[57.5 µM]	·	·	·	-3.0%	?	?	?	-0.3%	21.5µM*
O=C(NC1(c2ccccc2)CC1)c1c(CN2CCC(N3CCCCC3)CC2)c(-c2cccc(C(F)(F)F)c2)nc2cc(Br)ccc12	5.9%[57.5 µM]	·	·	·	·	·	·	·	·	·
O=C1CCCC2=C1C(c1ccccc1I)N=C(Nc1nc3ccccc3o1)N2 (stereo unspecified)	4.7%	·	·	·	·	·	·	·	·	·
OCc1ccnc(NC(=S)N2CCN(c3cccc(C(F)(F)F)c3)CC2)c1	-1.4%	·	·	·	59.1µM*	52.7µM*	37.0%	32.4µM*	-20.6%	24.1µM*
COc1ncc(Nc2ncc(C(C)N3CCN(S(C)(=O)=O)CC3)cc2-c2nc(C)nc(N)n2)cc1F (stereo unspecified)	-20.8%	·	·	·	·	·	·	·	·	·
FC(F)(F)c1cccc(N2CCN(C(=S)Nc3ncnc4ccccc34)CC2)c1	?	·	·	·	?	5.91µM*	?	9.13µM*	?	6.81µM*
Cc1ccnc(NC(=S)N2CCN(c3cccc(C(F)(F)F)c3)C2)c1	-10.7%[57.5 µM]	·	·	·	3.5%	-28.1%	?	0.81µM*	-8.2%	21.5µM*
COc1cc(OC)cc(C(=O)Nc2ccc(-c3nc4ccccc4s3)c(C)c2)c1	-1.3%	24.8%	35.8%	i	·	·	·	·	·	·
COc1ccc(-c2oc3c(CC=C(C)C)c(OC4O[C@H](CO)[C@@H](O)[C@H](O)[C@H]4O)cc(O)c3c(=O)c2OC2O[C@@H](C)[C@H](O)[C@@H](O)[C@H]2O)cc1 (stereo partly specified)	-0.3%	·	·	·	·	·	·	·	·	·
CC(=O)Nc1sc2c(c1-c1ccccc1)CCN(C(=O)OC(C)(C)C)C2	-12.3%	·	·	·	·	·	·	·	·	·
FC(F)(F)c1cccc(N2CCN(C(=S)Nc3ccccn3)CC2)c1	·	·	·	·	2.35µM*	37.3µM*	25.1µM*	0.91µM*	-26.9%	7.64µM*
Cc1ccnc(NC(=S)N2CCC(Nc3cccc(C(F)(F)F)c3)CC2)c1	-16.7%	·	·	·	1.87µM*	11.8µM*	0.398µM*	1.02µM*	1.8%	4.82µM*
FC(F)(F)c1cccc(N2CCN(C(=S)Nc3cc4ccccc4cn3)CC2)c1	·	·	·	·	46.9µM*	-1.2%	15.8µM*	12.9µM*	24.1µM*	15.2µM*
C[C@@H]1CC[C@]2(C(=O)O)CC[C@]3(C)C(=CCC4[C@@]5(C)C[C@@H](O)[C@H](O)[C@@](C)(CO)C5CC[C@]43C)C2[C@]1(C)O (stereo partly specified)	9.5%[29.8 µM]	·	·	·	·	·	·	·	·	·
COc1cc(C2Oc3c(OC)cc(/C=C/C(=O)OC[C@H]4O[C@@H](OC(C)(C)C(=O)O)[C@H](O)[C@@H](O)[C@@H]4O)cc3C2CO)ccc1O (stereo partly specified)	-14.7%[12.6 µM]	·	·	·	·	·	·	·	·	·
NC(CC1c2ccccc2Oc2ccccc21)(C(=O)O)C1CC1C(=O)O (stereo unspecified)	23.3%	·	·	·	·	·	·	·	·	·
Cc1cc(C)nc(NC(=S)N2CCN(c3cc(C(F)(F)F)cc(C(F)(F)F)c3)CC2)c1	·	·	·	·	3.32µM*	17.0%	?	0.51µM*	-2.0%	21.5µM*
FC(F)(F)c1cccc(N2CCN(C(=S)Nc3cc(C(F)(F)F)ccn3)CC2)c1	?	·	·	·	5.13µM*	7.44µM*	?	?	-12.1%	19.2µM*	Sfp gel=-5.0%;hGST A1-1 inh=?
Cc1cc(C)nc(NC(=S)N2CCN(c3ccc4cn(C)nc4c3)CC2)c1	?	·	·	·	13.2µM*	12.3%	-68.5%	11.5µM*	?	21.5µM*
CC(C)(O)/C=C/C1=CC(=O)[C@@](C)(O)C[C@H]1O	13.8%[57.5 µM]	·	·	·	·	·	·	·	·	·
COC(=O)c1c(C)oc2ccc(N(C(=O)c3ccncc3)S(=O)(=O)c3c(C)cc(C)cc3C)cc12	-0.9%	-37.9%	?	i	·	·	·	·	·	·
CC(NC(=O)Cn1c(=O)oc2cc(S(=O)(=O)N3CCCCCC3)ccc21)c1ccccc1 (stereo unspecified)	-18.4%	-2.6%	-13.8%	i	·	·	·	·	·	·
CCc1ccc(NC(=O)c2ccc(F)c(S(=O)(=O)N3CCN(c4ccc(OC)cc4)CC3)c2)cc1	0.7%	-39.4%	?	i	·	·	·	·	·	·
Cc1ccnc(C(=S)N2CCN(c3cccc(C(F)(F)F)c3)CC2)c1	-1.6%	·	·	·	?	?	6.2%	?	-6.7%	17.1µM*
SMILES	NTMT1 inh	HTT-AS act	HTT prom inh	GALC G270D act	Sfp qHTS opt	HM489 growth	Sfp PPTase gel	Sfp inh SAR2	HSD17B4 inh	ALDH1A1 inh	others
CCN1CCC(N(Cc2ccc(F)cc2)C(=O)Nc2cccc(C(F)(F)F)c2)CC1	-15.3%	-25.5%	-29.2%	i	·	·	·	·	·	·
Cc1ccnc(NC(=S)N2CCCN(c3cccc(C(F)(F)F)c3)CC2)c1	?	·	·	·	4.69µM*	7.44µM*	1.35µM*	1.62µM*	-8.5%	1.71µM*	Sfp gel=1.9µM*;hGST A1-1 inh=?
Cc1cc(C)nc(NC(=S)N2CCN(S(=O)(=O)c3cccc(C(F)(F)F)c3)CC2)c1	?	·	·	·	2.35µM*	?	-29.3%	0.81µM*	-18.5%	21.5µM*
FC(F)(F)c1cccc(N2CCN(C(=S)Nc3cnccn3)CC2)c1	·	·	·	·	?	-52.8%	158µM*	?	30.4µM*	24.1µM*
Cc1ccnc(NC(=S)N2CCN(c3cccc(C(F)(F)F)c3)CC2)c1	·	·	·	·	4.69µM*	11.8µM*	0.316µM*!	0.65µM*	-24.9%	7.64µM*	Sfp gel=4.26µM*;hGST A1-1 inh=-3.4%
O=[N+]([O-])c1ccc(Oc2ccc3c(c2)CCC(c2ccccc2)O3)nc1 (stereo unspecified)	-23.8%[57.5 µM]	·	·	·	·	·	·	·	·	·
